Source: PubChem BioAssay
MCF10A rereplic: induces DNA re-replication in MCF 10a normal breast cells | AID 624296 | Potency, µM (titrated, usually from 46.1 µM), most hits filed as activators | MCF 10A DNA re-replication, Hoechst nuclear intensity, 48 h | 350,000 tested, 2.9% active; further: nearly all actives have a fitted effect of over 50% in size
KB-V1 MDR tox: KB-V1 MDR subline cytotoxicity; 400,000 tested, 3.4% active; AID 1347076; KB-V1 MDR cells viability, CellTiter-Glo, 72 h; Potency, µM (highest dose often 46.1 µM), hits mostly cytotoxic; further: nearly all actives have a fitted effect of over 60% in size
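Cytotoxicity via CellTiter-Glo luminescence after 72 h compound exposure at 37 degrees C. Cells: drug-selected KB-V1 line, DMEM phenol-red free plus 10% FBS. Compounds tested at multiple concentrations; normalized data fitted to concentration-effect curves.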
KB-3-1 cytotox: KB-3-1 parental cell cytotoxicity; 400,000 tested, 1.4% active; Potency, µM (highest dose often 46.1 µM), actives largely listed as cytotoxic; KB-3-1 viability, CellTiter-Glo ATP luminescence, 72 h; further: nearly all actives have a fitted effect of over 60% in size
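Parental KB-3-1 viability, qHTS format: 72 h compound exposure, 37 °C; CellTiter-Glo; media-only wells and DMSO plates as controls; concentration-effect fits on corrected data.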
SW480 rerep: induces DNA re-replication in SW480 colon adenocarcinoma cells | 340,000 tested, 1.8% active | SW480 DNA re-replication, Hoechst DNA content imaging, 48 h | Potency, µM (doses to about 46.1 µM), most hits filed as activators | AID 624297; further: nearly all actives have a fitted effect of over 55% in size
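Readout is total intensity of Hoechst-stained nuclei, excited at 405 nm and collected at 500-530 nm. Compound treatment lasted 48 hr at 37 C in 5% CO2 before staining.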
PINK1 expr mod: PINK1 expression modulation; PINK1 immunofluorescence, high-content cytometry, 24 h; 410,000 tested, 0.2% active; Potency, µM (doses to about 76.6 µM), hits mostly activators; active means well fitted activation curve with a large enough effect; inconclusive means small, poorly fitted or top-dose-only effect; cell line not stated here; further: nearly all actives have a fitted effect of over 65% in size
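Decision-based qHTS: stable cells, 24 h exposure to five compound concentrations, CCCP as control. Fixed cells stained for PINK1 plus nuclear, mitochondrial and cell markers, cytometer read.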
Numbers stand for hits; . = inactive; ? = inconclusive; / = not tested or not shown. An excerpt weighted towards active compounds, which were near 6.7% of everything screened. Unless noted, the call rests on the fitted dose curve; in most records, active means well fitted curve in the direction sought with a large enough effect; inconclusive means small, poorly fitted or top-dose-only effect, or another doubt; inactive means no such curve, though single readings can be large; an effect the other way counts as inactive or inconclusive.

SMILES | MCF10A rereplic | KB-V1 MDR tox | KB-3-1 cytotox | SW480 rerep | PINK1 expr mod
O=C(/C=C/c1ccccc1)NC(=S)Nc1ccc2c3c(cccc13)CC2 | ? | . | 4.11µM | . | .
CCCn1nc(NC(=O)CC(C)C)c2cc3cccc(C)c3nc21 | 10µM | . | . | 10µM | .
OCCCNC(=S)Nc1ccc(Oc2ccccc2)cc1 | . | . | . | . | .
CSc1nnc(NC(=O)c2nc(S(=O)(=O)Cc3ccccc3F)ncc2Cl)s1 | ? | ? | ? | ? | .
Cc1sc(NC(=O)c2ccco2)c(CN2CCN(c3ccc(F)cc3)CC2)c1C | . | ? | . | . | .
CCc1nc(N2CCCCC2)c2oc3ccccc3c2n1 | . | ? | . | ? | .
Cc1cccc(C)c1NC(=O)C(c1ccc(C#N)cc1)n1c(=O)c(-c2cc3ccccc3[nH]2)nc2ccccc21 (stereo not drawn) | / | ? | . | / | /
Cc1ccc2c(=O)cc(C(=O)NC3CCS(=O)(=O)C3)oc2c1 (stereo not drawn) | . | . | . | . | .
COCc1c(C(=O)N2CCN(c3ccccc3O)CC2)cnn1-c1nccc(-c2cccs2)n1 | / | / | / | / | .
C/C(=N\NC(=O)c1cc(C2CC2)nc2ccccc12)c1ccc(O)cc1O | . | . | ? | 1.46µM | .
COC(=O)/C=C1\OC(C2CC2)c2ccccc21 (stereo not drawn) | / | . | . | / | /
COC(=O)C(C#N)(CCC(=O)c1ccccc1)CCC(=O)c1ccccc1 | / | . | . | / | .
Cc1ccc(/C=C/C(=O)c2ccc(O)cc2)cc1 | ? | ? | ? | 18.4µM | .
CC(/C=N/NC(=O)c1n[nH]c2c1CCC2)=C\c1ccccc1 | 0.259µM | 0.206µM | 0.326µM | 0.731µM | .
COc1cccc(C(=O)N2N=C(c3ccccc3)CC2(O)C(F)(F)F)c1 (stereo not drawn) | ? | 16.4µM | . | . | .
C=CCOC(=O)C1=C(C)NC(=O)NC1c1cn(-c2ccccc2)nc1-c1cccs1 (stereo not drawn) | . | 20.6µM | . | . | .
COc1ccc(/C=C/C(=O)c2ccc(O)cc2O)cc1 | / | / | / | / | .
N=c1c(C(=O)NCCc2ccccc2)cc2c(=O)n3ccccc3nc2n1CCCN1CCOCC1 | ? | ? | . | 5.17µM | .
O=C(NNc1c2ccccc2nc2ccccc12)c1ccccc1O | . | 21µM | . | . | .
Cc1ccc(CNc2nc(C)nc3sc4c(c23)CCC4)cc1 | . | 8.2µM | . | . | .
COc1cc(C(=O)Nc2ccc(OCc3cc(=O)n4cccc(C)c4n3)cc2)cc(OC)c1OC | / | . | . | / | .
COc1ccc(C(=O)Nc2ccc3[nH]c(-c4cccc(OC)c4)cc(=O)c3c2)cc1 | 0.58µM | . | 0.73µM | 0.65µM | .
Nc1nc2ccccc2n1/N=C/c1ccc(Br)cc1 | . | 9.2µM | . | . | .
CCCS(=O)(=O)N1CC(=O)N(c2cccc(Cl)c2)C(C)(C(=O)NC2CCCCC2)C1 (stereo not drawn) | / | . | . | / | .
CCOC(=O)c1ccc(-c2ccc3c(=O)c4ccccc4n(C)c3c2)cc1F | . | ? | . | . | .
SMILES | MCF10A rereplic | KB-V1 MDR tox | KB-3-1 cytotox | SW480 rerep | PINK1 expr mod
CCOc1ccc(NC(=O)c2cc(=O)c3ccc(C)c(C)c3o2)cc1 | / | . | . | / | .
O=C(N/N=C/c1c(O)ccc2ccccc12)c1cccc(C(F)(F)F)c1 | 4.6µM | . | ? | ? | ?
O=C(Nc1ccc(F)cc1)C(c1cccc(F)c1)N1CCN(c2ccncc2)CC1 (stereo not drawn) | / | . | . | / | /
O=C(NCc1cccs1)c1cc(-c2ccccc2)nc2ccccc12 | ? | ? | . | . | .
CCOc1ccc(NC(=S)Nc2cc(-c3ccccc3)[nH]n2)cc1 | . | 15µM | . | . | .
COc1cc(/C=N/NC2=NCCCCC2)ccc1O | . | . | . | . | .
CCOC(=O)c1ccccc1NC(=O)CSc1cn(CC(=O)N2CCCCC2)c2ccccc12 | / | / | / | / | .
OC(CNCCc1ccc(C(F)(F)F)cc1)COc1ccc2ccccc2c1 (stereo not drawn) | 5.8µM | ? | ? | ? | .
O=[N+]([O-])c1ccccc1OCCNCc1ccccc1 | . | . | . | . | .
C=CCNC1=C2C[C@@H](C)C[C@H](OC)[C@H](O)[C@@H](C)/C=C(\C)[C@H](OC(N)=O)[C@@H](OC)/C=C\C=C(/C)C(=O)NC(=CC1=O)C2=O | 0.0668µM | / | / | . | /
CN(CC(=O)Nc1cccc(F)c1)C(=O)/C=C/c1ccc(S(=O)(=O)N2CCCCCC2)cc1 | . | 18.4µM | . | . | .
O=C(Nc1ccc(F)c(Cl)c1)c1cc(C2CCCN(S(=O)(=O)c3ccccc3)C2)on1 (stereo not drawn) | / | . | . | / | .
O=C(NCCO)c1ccc(-c2ccc3nncn3c2)cc1 | / | . | . | / | .
